# Assay results taken from PubChem BioAssay AID1285 (Columbia University Molecular Screening Center, 2008).
# Hit rate of the full screen: of about 190,000 compounds, about 1,600 (0.84%) were called active. The entries come from a sample that favours actives as a whole. A number with no mark means an inactive call.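 Rule for the calls: active = inhibition above a set limit, derived from the sample mean plus 3 SD (cut at about 45% in these data); inconclusive = one replicate passes the limit while the other fails; inactive = the rest.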
# Assay: inhibitors of APP translation via 5'UTR reporter, primary screen, APP 5'UTR luciferase, SH-SY5Y cells (AID 1285)
# Settings: SH-SY5Y APP 5'UTR-luciferase reporter, luminescence; at 2 µM; stronger effect = higher value
row,Structure (SMILES),inhibition
1,CCn1c2ccccc2c2cc(CC(N)=O)ccc21,15%
2,O=C(CC1SC(=Nc2ccccc2F)N(CCN2CCOCC2)C1=O)Nc1ccc(F)cc1F (configuration not stated),-19.1%
3,Cc1ccc(-c2noc(CCC(N)=O)n2)cc1,5.2%
4,Cc1ccc(/C=N/NC(=O)C2=NNC(c3ccccc3)(c3ccccc3)C2)c(O)c1,73% (active)
5,CC(C)CC(=O)NC(=S)Nc1ccc(F)cc1F,-8.3%
6,COc1ccc(NC(=O)CCNS(=O)(=O)c2ccc3c(c2)c(=O)n(C)c(=O)n3C)cc1OC,17.6%
7,O=C(Nc1ccccc1)c1ccc2c(c1)OCO2,58.8% (active)
8,Cc1ccc(NC(=O)c2ccc(Oc3ncccn3)cc2)cc1,-39.8%
9,COc1ccccc1OCCC(=O)OCC(=O)NC(=O)NC(C)(C)C,-5.5%
10,CCOC(=O)c1cnc(-n2nc(C)cc2C)nc1NNc1cc(C)nc(-c2ccccc2)n1,72.1% (active)
11,Cc1ccc(C(C)C)cc1OCCN1CCCC1,-3.6%
12,COc1cc2c(cc1/C=C1/NC(=O)N(c3ccccc3)C1=O)OCO2,-15.4%
13,CCC(C)(C)c1ccc(Oc2ccc(NC(=O)COC(=O)C3=COCCO3)cc2)cc1,45.6% (active)
14,CC(=O)N1CC(C)c2scc(C)[n+]2-c2ccccc21 (configuration not stated),-17.2%
15,O=S(=O)(NCCc1ccncc1)c1ccccc1,16.4%
16,COc1cc(OC)cc(C(=O)OCC(=O)Nc2sccc2C(N)=O)c1,11.2%
17,COc1ccc(C(=O)NN(C)c2nc(-c3ccccc3)cc(C)c2S(C)(=O)=O)cc1,-3.3%
18,CC(C)(O)C#Cc1ncc(C(F)(F)F)cc1Cl,-2.7%
19,Cc1nc(-c2ccc(Cl)cc2)sc1C(=O)CBr,5.2%
20,Cc1ccc(C(=O)NN(CCC#N)C2=NS(=O)(=O)c3ccccc32)cc1,-1.1%
21,CCOC(=O)c1cnc(-n2nc(C)cc2C)nc1-n1nc(C)cc1C,6%

row,Structure (SMILES),inhibition
1,N=c1c2c(-c3ccccc3)c(-c3ccccc3)n(Cc3ccccc3)c2ncn1CCCO,77.3% (active)
2,Cc1[nH]c2ccccc2c1C(=O)COC(=O)C(C)C,-8.5%
3,CCn1c(CNC(=O)c2ccc(OC)c(OC)c2)nnc1SCC(=O)Nc1ccccc1,45.9% (active)
4,Cc1ccc(Oc2ccc(N)cc2)cc1,3.7%
5,COc1ccc(Cl)cc1NC(=O)NC(C)C(C)(C)C (configuration not stated),-0.1%
6,O=C(Nc1cccc([N+](=O)[O-])c1)c1ccc2c(c1)OCO2,-43.1%
7,CCN(CC)S(=O)(=O)c1ccc(Cl)c(NC(=O)c2ccncc2)c1,17.9%
8,COc1ccc(Nc2cc(C)nc(-n3nc(C)cc3C)n2)cc1,92.8% (active)
9,CC(C)N1CCC(=NNc2ccc([N+](=O)[O-])cc2S(=O)(=O)N2CCOCC2)CC1,16.2%
10,CCOc1cccc(-n2nnnc2-c2ccc(OC)cc2)c1,65.8% (active)
11,O=C(CN1CCN(S(=O)(=O)c2ccc(F)cc2)CC1)Nc1ccccc1F,-2%
12,COc1ccc(S(=O)(=O)N2CN(CCc3ccc(OC)c(OC)c3)c3nc4ccccc4nc32)cc1,-3.7%
13,CCc1ccc(CNC(=O)C2CC(=O)N(CCc3ccc(C)cc3)C2)cc1 (configuration not stated),50.9% (active)
14,CCn1c(CNC(=O)c2ccco2)nnc1SCC(=O)Nc1cccc(F)c1,-10%
15,CCOC(=O)C(NC(=O)CC(C)C)(Nc1sc2c(c1C(N)=O)CCCC2)C(F)(F)F (configuration not stated),5.1%
16,COc1ccc(OC(C)C(=O)NCCc2nc3ccccc3[nH]2)cc1 (configuration not stated),-10.4%
17,CCOC(=O)c1c(NC(=O)C2CC=CCC2C(=O)O)sc(C)c1CC (configuration not stated),-12.9%
18,O=C(NNC(=S)Nc1ccccc1)c1cccc(S(=O)(=O)N2CCOCC2)c1,-32.5%
19,CCOC(=O)c1[nH]c2c(c1C)C(=O)CC(c1ccc(N(C)C)cc1)C2 (configuration not stated),-13.3%
20,COc1cc(/C=N\NC(=O)c2nonc2N)c(OC)cc1Br,1%
21,CN1CCN(C(=O)/C(=C\c2cccs2)NC(=O)c2cccs2)CC1,-8.2%

row,Structure (SMILES),inhibition
1,O=C(c1snnc1-c1ccccc1)N1CCOCC1,-16.4%
2,CCOc1ccc(CCNC(=O)C2=C(C)C(=O)OC23CCC(C)CC3)cc1OCC (configuration not stated),-9.6%
3,O=C(/C=C/c1ccc(N2CCOCC2)cc1)c1ccccc1,-140%
4,CC(=O)Nc1ccc(NC(=O)COc2ncnc3ccccc23)cc1,0.3%
5,CCOC(=O)CSc1ncc(-c2cccc(Cl)c2)cn1,-2.7%
6,CNC(=S)NNC(=O)c1cccn(Cc2ccccc2)c1=O,4.8%
7,Oc1c(CN2CCN(c3ccc(F)cc3)CC2)cc(Cl)c2cccnc12,8.7%
8,COC(=O)Nc1nc2ccc(Sc3ccccc3)cc2[nH]1,91.5% (active)
9,N#CC1=C(N)Oc2c(sc3ccccc23)C1c1ccco1 (configuration not stated),56.2% (active)
10,Cc1cc(C(C)(C)C)cc(S(=O)(=O)Nc2ccc(C(=O)O)cc2)c1C,2.7%
11,CCOC(=O)c1cnc(-n2nc(C)cc2C)nc1Nc1cccc(C(C)=O)c1,-11.9%
12,COc1ccc(C(=O)Nc2ccccc2C(=O)N/N=C/c2ccccc2OC)cc1,-8.9%
13,Cc1ccccc1NC(=S)Nc1cccc([N+](=O)[O-])c1,10.9%
14,CCOC(=O)CSC1=C(C#N)C(c2sccc2C)CC(=O)N1 (configuration not stated),93.4% (active)
15,Cc1ccc(S(=O)(=O)C2C(=O)NC3(C)CC2c2ccccc2O3)cc1 (configuration not stated),-1.5%
16,O=C(CN1CCCCC1)Nc1ccccc1Cl,17.7%
17,Cc1cccc(-n2c(C)cc(/C=N\NC(=O)c3cccs3)c2C)c1,-62.9%
18,COc1cc2c(cc1OC)CN(C(=O)c1ccc(S(=O)(=O)N3CCCCCC3)cc1)CC2,-6.7%
19,C/C(=N\NC(=O)c1ccc(CSc2nc(C)cc(C)n2)cc1)C1CCCCC1,-23.6%
20,O=C(CSc1nnc(-c2cccnc2)n1CCc1ccccc1)NCc1ccccc1,4.7%
